# Laboratory results reported in ChEMBL document CHEMBL3433997, “St. Jude Leishmania screening dataset” (2016).
# Target: Solute carrier family 2, facilitated glucose transporter member 1 (Homo sapiens) (UniProt P11166)
# Assay: ST_JUDE_LEISH: Cytotoxicity at 2uM final concentration against transgenic Leishmania Mexicana promastigotes LmGLUT1 that are glucose transport deficient and complemented with the human glucose transporter GLUT1. Activity is measured by DNA content using SYBR green in vitro
# Format: functional
# Chain of Solute carrier family 2, facilitated glucose transporter member 1 (Homo sapiens) (P11166 whole entry): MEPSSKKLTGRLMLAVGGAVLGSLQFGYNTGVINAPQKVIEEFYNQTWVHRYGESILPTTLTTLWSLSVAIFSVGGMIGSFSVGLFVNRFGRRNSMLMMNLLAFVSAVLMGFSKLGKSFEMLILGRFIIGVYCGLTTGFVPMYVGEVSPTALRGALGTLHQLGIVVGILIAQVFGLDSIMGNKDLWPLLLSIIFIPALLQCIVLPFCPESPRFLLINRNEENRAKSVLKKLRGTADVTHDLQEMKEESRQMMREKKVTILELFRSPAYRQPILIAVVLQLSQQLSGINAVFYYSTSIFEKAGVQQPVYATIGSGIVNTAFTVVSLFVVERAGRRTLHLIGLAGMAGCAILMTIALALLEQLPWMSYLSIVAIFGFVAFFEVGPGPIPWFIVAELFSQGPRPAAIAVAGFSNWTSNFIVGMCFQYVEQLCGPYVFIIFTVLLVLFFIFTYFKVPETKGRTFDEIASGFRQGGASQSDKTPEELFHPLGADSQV
row,Structure (SMILES),inhibition [%]
1,Fc1ccc2[nH]c(-c3ccc(-c4ccc(CNCCN5CCNCC5)cc4)s3)nc2c1,0
2,O=C(Nc1ccc(-c2ccc(CN3CCNCC3)cc2)cc1)c1cccc(Cl)c1,107
3,CN(C)CCCc1cc2c(cc1Cl)CCN2C(=O)Nc1ccc(-c2ccncc2)c2ccccc12,-2.58
4,N=c1c2nc(-c3c(F)cccc3Cl)[nH]c(=O)c2[nH]c(=O)n1-c1ccccc1,2.91
5,CN(C)C=Nc1ccc(OCCCCCCOc2ccc(N=CN(C)C)cc2)cc1,3.14
6,CCC(Cc1cnc2nc(N)nc(N)c2n1)c1ccc(C(=O)N[C@@H](CCC(=O)O)C(=O)O)cc1 (stereo not given in full),11.9
7,N#Cc1ccc(-c2ccc(C(=O)NCCCCN3CCC(c4nc5ccccc5[nH]4)CC3)cc2)cc1,2.16
8,CCOC(=O)CNCC(=O)c1ccc(OCc2ccccc2)cc1,1.94
9,COc1cccc(NC(=O)c2cc(Br)cc(N3CCN(c4ccncc4)CC3)c2)c1,2.41
10,Cc1cc(C)c2oc(-c3cccc(NC(=O)c4ccc([N+](=O)[O-])o4)c3C)nc2c1,11.4
11,CS(=O)(=O)CCNCc1nc(-c2ccc3ncnc(Nc4ccc(OCc5ccccc5)c(Cl)c4)c3c2)cs1,4.21
12,Cc1cccc2nc(-c3ccc(-c4cccc(CNCCN5CCNCC5)c4)cc3)[nH]c12,9.94
13,Cc1c(C(=O)Nc2cc(Sc3ccc(F)cc3)cc([N+](=O)[O-])c2)sc2ncn(Cc3ccccc3F)c(=O)c12,9.44
14,COc1ccc2ccc(F)c(CCN3CCC(NCc4cc5c(cn4)OCCO5)CC3)c2n1,8.37
15,O=C(N[C@@H](Cc1ccccc1)C(=O)NC1CCCc2ccccc21)c1ccc(O)c(-c2cccc(C(F)(F)F)c2)c1 (stereo not given in full),-3.38
